Results taken from ChEMBL document CHEMBL1961873, “Compounds: GSK PKIS; Assays: Nanosyn kinase panel” (2012).

Columns and labels:
[1] = system: Epidermal growth factor receptor (Homo sapiens), P00533 [T790M]; conditions: at 1 µM
[2] = system: Epidermal growth factor receptor (Homo sapiens), P00533 [L858R,T790M]; conditions: at 0.1 µM
[3] = system: Epidermal growth factor receptor (Homo sapiens), P00533 [L858R,T790M]; conditions: at 1 µM
[4] = target: Ephrin type-A receptor 2 (Homo sapiens) (UniProt P29317); conditions: at 0.1 µM
Chain of Ephrin type-A receptor 2 (Homo sapiens) (P29317 whole entry): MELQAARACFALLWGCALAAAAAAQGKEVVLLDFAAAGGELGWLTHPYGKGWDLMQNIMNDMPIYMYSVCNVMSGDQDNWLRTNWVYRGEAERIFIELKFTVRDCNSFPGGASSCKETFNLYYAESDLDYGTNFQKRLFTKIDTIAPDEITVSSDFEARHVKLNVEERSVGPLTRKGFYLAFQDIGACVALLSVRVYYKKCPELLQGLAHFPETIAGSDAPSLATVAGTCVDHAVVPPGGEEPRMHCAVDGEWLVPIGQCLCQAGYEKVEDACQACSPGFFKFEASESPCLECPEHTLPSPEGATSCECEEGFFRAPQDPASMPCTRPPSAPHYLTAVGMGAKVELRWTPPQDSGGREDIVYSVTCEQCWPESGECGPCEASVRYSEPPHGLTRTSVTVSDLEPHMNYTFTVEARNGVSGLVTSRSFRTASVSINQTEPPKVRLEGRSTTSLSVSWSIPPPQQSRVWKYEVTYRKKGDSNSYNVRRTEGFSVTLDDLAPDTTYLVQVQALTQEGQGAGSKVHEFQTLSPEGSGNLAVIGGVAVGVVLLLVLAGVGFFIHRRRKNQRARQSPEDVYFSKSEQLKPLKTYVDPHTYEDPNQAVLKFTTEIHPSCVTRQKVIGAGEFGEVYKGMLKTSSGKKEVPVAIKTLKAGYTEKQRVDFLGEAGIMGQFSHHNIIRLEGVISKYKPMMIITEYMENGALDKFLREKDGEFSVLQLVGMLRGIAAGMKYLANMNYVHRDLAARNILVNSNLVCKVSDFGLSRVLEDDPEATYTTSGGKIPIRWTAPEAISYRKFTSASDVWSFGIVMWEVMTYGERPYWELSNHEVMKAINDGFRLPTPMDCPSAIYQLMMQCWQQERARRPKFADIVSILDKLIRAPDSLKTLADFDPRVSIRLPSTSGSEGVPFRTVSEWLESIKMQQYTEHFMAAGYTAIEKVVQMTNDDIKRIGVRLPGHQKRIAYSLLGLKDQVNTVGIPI

[5] = target: Ephrin type-A receptor 2 (Homo sapiens) (UniProt P29317); conditions: at 1 µM
[6] = target: T1, Ephrin type-A receptor 3 (Homo sapiens) (UniProt P29320); conditions: at 0.1 µM
T1 sequence (whole entry): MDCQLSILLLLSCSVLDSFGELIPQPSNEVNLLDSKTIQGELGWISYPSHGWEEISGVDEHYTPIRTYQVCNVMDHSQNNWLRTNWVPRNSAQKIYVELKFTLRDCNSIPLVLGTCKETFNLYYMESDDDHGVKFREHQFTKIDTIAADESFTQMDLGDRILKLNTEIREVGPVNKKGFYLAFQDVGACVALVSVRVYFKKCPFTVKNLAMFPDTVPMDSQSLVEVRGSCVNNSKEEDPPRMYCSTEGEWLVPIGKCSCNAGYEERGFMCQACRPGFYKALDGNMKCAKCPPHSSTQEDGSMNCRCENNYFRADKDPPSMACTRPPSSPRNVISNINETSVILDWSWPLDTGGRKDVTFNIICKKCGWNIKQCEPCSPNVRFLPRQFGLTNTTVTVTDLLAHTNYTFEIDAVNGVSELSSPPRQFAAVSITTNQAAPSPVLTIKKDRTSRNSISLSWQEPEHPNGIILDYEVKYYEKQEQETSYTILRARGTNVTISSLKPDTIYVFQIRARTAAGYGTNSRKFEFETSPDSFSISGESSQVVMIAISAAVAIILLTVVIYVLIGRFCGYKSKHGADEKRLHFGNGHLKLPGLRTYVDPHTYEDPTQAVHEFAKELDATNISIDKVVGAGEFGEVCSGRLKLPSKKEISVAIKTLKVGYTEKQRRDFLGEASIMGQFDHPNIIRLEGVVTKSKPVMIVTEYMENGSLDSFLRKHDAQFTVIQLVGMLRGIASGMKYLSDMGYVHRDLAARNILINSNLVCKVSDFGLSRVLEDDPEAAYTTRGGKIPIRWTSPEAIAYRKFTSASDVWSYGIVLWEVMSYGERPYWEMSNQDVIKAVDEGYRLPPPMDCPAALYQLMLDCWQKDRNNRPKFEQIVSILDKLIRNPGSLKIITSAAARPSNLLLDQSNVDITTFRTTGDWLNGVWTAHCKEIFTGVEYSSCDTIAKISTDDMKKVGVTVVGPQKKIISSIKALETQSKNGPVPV

[7] = target: T1, Ephrin type-A receptor 3 (Homo sapiens); conditions: at 1 µM
[8] = target: Ephrin type-A receptor 4 (Homo sapiens) (UniProt P54764); conditions: at 0.1 µM
Chain of Ephrin type-A receptor 4 (Homo sapiens) (P54764 whole entry): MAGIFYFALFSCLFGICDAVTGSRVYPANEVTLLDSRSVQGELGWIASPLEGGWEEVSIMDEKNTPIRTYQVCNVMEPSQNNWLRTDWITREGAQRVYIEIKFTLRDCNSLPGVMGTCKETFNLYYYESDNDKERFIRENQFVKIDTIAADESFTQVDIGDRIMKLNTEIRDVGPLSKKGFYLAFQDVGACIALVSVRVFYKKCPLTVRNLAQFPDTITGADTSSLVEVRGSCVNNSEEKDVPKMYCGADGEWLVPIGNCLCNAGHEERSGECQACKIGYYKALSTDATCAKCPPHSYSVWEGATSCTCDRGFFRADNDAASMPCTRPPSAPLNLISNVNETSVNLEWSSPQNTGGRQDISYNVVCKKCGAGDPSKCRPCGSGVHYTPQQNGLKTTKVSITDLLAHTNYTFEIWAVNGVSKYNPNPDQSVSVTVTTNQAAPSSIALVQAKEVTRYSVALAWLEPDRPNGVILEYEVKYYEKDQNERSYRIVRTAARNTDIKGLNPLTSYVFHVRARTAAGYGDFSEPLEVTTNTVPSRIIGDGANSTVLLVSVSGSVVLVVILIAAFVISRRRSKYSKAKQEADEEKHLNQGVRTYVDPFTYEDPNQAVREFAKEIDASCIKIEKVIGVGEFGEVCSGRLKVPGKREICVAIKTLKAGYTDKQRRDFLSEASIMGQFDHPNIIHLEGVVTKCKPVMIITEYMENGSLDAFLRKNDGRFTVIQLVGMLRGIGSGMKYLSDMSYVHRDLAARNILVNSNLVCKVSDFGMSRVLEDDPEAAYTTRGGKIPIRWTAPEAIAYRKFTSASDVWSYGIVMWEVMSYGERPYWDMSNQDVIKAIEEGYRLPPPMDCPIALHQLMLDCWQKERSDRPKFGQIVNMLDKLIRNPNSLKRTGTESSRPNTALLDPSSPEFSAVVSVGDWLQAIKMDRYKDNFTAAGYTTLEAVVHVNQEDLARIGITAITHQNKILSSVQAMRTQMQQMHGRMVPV

[9] = target: Ephrin type-A receptor 4 (Homo sapiens) (UniProt P54764); conditions: at 1 µM
[10] = target: T2, Ephrin type-B receptor 2 (Homo sapiens) (UniProt P29323); conditions: at 0.1 µM;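 also: reported as mean inhibition of EPHB2, from the GSK PKIS dataset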
T2 sequence (whole entry): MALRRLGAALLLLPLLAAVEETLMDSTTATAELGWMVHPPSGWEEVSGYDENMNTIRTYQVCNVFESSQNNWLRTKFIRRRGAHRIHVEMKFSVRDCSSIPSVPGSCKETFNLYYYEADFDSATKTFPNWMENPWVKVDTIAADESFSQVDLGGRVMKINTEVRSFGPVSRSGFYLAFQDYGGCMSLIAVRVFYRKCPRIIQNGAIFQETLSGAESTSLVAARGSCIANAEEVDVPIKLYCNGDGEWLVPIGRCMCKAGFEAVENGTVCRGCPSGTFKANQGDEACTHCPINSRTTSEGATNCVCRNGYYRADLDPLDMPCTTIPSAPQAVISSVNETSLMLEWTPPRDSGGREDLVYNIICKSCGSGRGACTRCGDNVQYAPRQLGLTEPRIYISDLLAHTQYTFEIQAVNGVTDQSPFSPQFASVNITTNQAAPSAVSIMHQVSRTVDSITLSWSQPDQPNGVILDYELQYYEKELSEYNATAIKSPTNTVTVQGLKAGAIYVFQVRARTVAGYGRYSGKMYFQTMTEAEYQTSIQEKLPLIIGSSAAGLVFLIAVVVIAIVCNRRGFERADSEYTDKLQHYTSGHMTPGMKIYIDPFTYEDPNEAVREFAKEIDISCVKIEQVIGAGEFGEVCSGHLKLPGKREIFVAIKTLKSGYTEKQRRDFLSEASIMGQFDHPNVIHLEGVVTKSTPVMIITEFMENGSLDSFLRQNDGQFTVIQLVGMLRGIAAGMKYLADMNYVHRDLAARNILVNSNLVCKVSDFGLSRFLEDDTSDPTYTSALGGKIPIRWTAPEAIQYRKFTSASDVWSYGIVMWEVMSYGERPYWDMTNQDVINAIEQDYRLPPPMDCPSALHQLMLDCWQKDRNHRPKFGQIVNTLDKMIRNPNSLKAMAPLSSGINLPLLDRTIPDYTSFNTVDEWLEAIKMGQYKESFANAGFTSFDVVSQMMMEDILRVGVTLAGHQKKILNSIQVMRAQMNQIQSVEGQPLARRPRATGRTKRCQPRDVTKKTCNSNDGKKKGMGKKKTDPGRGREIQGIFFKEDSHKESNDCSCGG

Chain of Epidermal growth factor receptor (Homo sapiens), P00533 [T790M] (P00533 whole entry T790M): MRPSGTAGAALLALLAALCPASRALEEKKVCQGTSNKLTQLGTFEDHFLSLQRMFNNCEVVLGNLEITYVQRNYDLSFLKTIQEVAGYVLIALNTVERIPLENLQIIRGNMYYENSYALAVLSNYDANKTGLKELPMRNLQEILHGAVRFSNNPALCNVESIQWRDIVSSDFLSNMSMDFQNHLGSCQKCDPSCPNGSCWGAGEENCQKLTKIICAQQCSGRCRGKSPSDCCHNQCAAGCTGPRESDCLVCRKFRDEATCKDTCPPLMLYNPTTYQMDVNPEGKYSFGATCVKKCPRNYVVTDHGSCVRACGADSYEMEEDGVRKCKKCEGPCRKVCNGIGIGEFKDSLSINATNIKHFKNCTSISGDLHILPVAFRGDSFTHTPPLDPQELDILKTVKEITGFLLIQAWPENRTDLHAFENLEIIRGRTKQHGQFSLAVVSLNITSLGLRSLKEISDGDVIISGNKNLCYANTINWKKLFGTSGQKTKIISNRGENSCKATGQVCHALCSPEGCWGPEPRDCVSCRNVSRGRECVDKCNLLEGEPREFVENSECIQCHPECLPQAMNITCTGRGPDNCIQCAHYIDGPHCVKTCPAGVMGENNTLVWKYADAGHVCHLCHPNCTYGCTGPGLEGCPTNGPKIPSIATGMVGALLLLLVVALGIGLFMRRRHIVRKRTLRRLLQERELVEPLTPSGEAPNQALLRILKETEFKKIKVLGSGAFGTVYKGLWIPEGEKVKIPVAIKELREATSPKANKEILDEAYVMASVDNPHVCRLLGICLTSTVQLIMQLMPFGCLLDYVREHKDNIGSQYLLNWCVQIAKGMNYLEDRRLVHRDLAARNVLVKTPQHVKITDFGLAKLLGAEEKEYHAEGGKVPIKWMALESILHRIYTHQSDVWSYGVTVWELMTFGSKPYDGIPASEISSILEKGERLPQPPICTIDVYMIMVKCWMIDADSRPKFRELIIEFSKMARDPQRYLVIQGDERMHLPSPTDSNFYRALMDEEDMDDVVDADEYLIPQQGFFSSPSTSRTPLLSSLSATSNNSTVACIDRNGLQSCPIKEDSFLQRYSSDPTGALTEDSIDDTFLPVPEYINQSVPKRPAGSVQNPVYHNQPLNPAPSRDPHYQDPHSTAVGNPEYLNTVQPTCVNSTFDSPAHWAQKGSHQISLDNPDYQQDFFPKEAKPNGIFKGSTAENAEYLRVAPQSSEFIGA
Chain of Epidermal growth factor receptor (Homo sapiens), P00533 [L858R,T790M] (P00533 whole entry T790M/L858R, looked up): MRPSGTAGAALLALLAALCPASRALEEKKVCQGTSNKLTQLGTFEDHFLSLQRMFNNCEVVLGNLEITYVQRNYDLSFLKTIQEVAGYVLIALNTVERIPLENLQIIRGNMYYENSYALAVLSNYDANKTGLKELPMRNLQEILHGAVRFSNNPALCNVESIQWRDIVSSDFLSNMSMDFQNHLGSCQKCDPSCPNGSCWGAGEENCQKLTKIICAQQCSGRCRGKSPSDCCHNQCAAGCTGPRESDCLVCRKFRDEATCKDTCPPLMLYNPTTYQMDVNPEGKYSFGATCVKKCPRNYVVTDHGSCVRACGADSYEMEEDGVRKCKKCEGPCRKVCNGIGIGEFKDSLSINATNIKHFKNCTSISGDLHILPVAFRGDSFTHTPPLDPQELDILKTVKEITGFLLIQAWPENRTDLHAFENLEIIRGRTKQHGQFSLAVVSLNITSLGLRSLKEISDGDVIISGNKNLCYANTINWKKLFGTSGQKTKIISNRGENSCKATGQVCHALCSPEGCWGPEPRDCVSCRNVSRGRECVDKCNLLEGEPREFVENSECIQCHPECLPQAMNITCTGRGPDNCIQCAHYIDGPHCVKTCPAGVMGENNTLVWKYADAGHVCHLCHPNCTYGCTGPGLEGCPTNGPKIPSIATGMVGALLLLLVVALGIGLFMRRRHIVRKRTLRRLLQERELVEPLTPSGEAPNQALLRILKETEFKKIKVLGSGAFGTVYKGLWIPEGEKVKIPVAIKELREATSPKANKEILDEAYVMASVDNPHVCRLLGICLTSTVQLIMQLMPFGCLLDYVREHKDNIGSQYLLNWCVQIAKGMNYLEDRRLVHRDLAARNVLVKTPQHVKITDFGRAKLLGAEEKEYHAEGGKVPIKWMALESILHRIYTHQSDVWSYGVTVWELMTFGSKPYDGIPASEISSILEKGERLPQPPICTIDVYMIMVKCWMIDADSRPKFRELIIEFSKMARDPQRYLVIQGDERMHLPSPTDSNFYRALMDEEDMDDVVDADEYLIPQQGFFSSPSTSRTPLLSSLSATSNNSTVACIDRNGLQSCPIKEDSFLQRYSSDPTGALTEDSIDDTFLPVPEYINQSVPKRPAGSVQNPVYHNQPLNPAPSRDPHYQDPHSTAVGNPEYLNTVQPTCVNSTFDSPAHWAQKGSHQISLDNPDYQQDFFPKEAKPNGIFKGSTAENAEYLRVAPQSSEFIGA

| SMILES | inhibition [1] [%] | inhibition [2] [%] | inhibition [3] [%] | inhibition [4] [%] | inhibition [5] [%] | inhibition [6] [%] | inhibition [7] [%] | inhibition [8] [%] | inhibition [9] [%] | inhibition [10] [%] |
| --- | --- | --- | --- | --- | --- | --- | --- | --- | --- | --- |
| CNC(=O)c1cc(-c2ccc(F)cc2)cc(-c2ccc(S(=O)(=O)N3CCCC3)cc2)c1N | 0.62 | -0.37 | 2.95 | -2.99 | -1.92 | 2.55 | 2.23 | 5.15 | 6.55 | 2.73 |
| Clc1ccc(-c2nn3ncccc3c2-c2ccnc(Nc3ccccc3)n2)cc1 | 14.4 | 9.72 | 53.3 | -1.33 | 2.12 | 1.69 | 7.97 | 3.45 | 23.3 | 8.11 |
| CS(=O)(=O)CCNCc1ccc(-c2ccc3ncnc(Nc4ccc(OCc5ccccc5)c(C(F)(F)F)c4)c3c2)o1 | 2.12 | 3.43 | 0.97 | 2.24 | 0.59 | 8.45 | 2.73 | 6.33 | 7.84 | 7.71 |
| COc1ccc(CNC(=O)c2ccc(-c3cc(-c4nnc(C)o4)ccc3C)cc2)cc1 | 5.47 | 3.26 | 3.61 | 2.44 | 2.41 | 1.41 | 4.21 | 5.67 | 15.7 | 7.58 |
| c1ccc(-c2nc3n(c2-c2ccc4c(c2)OCO4)CCC3)nc1 | 0.6 | 1.92 | 1.45 | -2.56 | -2.85 | -0.11 | 1.96 | 4.05 | 2.75 | 1.03 |
| N#Cc1c(NC(=O)c2ccc(F)cc2)sc2c1CCCC2 | -0.08 | -2.24 | 0.47 | -2.58 | -2.61 | 1.47 | 2.8 | 4.24 | 2.26 | 2.69 |
| COc1cc2ncn(-c3cc(OCc4ccccc4C(F)(F)F)c(C(=O)N(C)C)s3)c2cc1OC | -1.36 | 0.72 | -1.46 | -1.69 | -2.94 | 2.89 | 1.92 | 2.87 | 4.19 | 0.66 |
| CC(=O)Nc1cccc(C#Cc2cncnc2Nc2ccc(OCc3cccc(F)c3)c(Cl)c2)c1 |  |  |  | 4.33 | 2.42 | 4.65 | 3.23 | 8.19 | 0.69 | 6.52 |
| COc1ccc(-c2nn3ncccc3c2-c2ccnc(Nc3ccc4c(c3)OCCO4)n2)cc1 | 5.19 | 0.11 | 17.8 | -0.24 | 0.86 | -1.04 | 0.38 | 0.61 | 13.8 | 1.72 |
| c1cc(-c2cnn3nc(N4CCOCC4)ccc23)nc(NC2CC2)n1 | 0.49 | 1.11 | 1.53 | 2.12 | 0.18 | 5.23 | 5.8 | 10.2 | 10.9 | 10.2 |
| CS(=O)(=O)CCNCc1coc(-c2ccc3ncnc(Nc4ccc(OCc5ccccc5)cc4)c3c2)c1 | 10.3 | -2.4 | 4.59 | 2.56 | 0.15 | 7.79 | 5.01 | 8.01 | 5.86 | 3.86 |
| CCN1CCC(CC(=O)Nc2n[nH]c3nnc(-c4cccc(F)c4F)cc23)CC1 | 3.4 | 1.92 | 1.26 | 0.75 | 1.02 | 3.31 | 2.84 | 5.3 | 7.67 | -4.82 |
| COc1ccc(-c2cc3c(N)ncnc3o2)cc1 | -2.06 | -0.41 | -0.81 | -3.93 | -2.53 | -3.56 | -2.59 | -2.85 | 1.4 | -3.46 |
| COc1ccc2[nH]c3c4[nH]c5ccc(OC)cc5c4c4c(c3c2c1)C(=O)NC4=O | 17.9 | 9.7 | 53.1 | 2.52 | 0.85 | 5.78 | 6.32 | 10.1 | 22.6 | 10.7 |
| CC(=O)NCc1cccc(C#Cc2cncnc2Nc2ccc(OCc3cccc(F)c3)c(Cl)c2)c1 | 0.3 | 1.41 | 1.74 | -3.31 | -4.19 | -2.09 | 0.64 | -2.22 |  | 0.63 |
| CCn1c(-c2nonc2N)nc2ccccc21 | -1.8 | 2 | -0.39 | -0.14 | 0.64 | 5.44 | 3.08 | 7.78 | 9.13 | 6.72 |
| COc1cc(Nc2nccc(Nc3ccc4c(C)n[nH]c4c3)n2)cc(OC)c1OC | 5.15 | 4.13 | 20.9 | 28 | 71 | 6.23 | 15.3 | 41.4 | 75.2 | 19.3 |
